# PNC inhibitor: High Content Assay for Compounds that inhibit the Assembly of the Perinucleolar Compartment | activity change (PNC), negative = inhibition, % at 10 µM | actives 3.1% (n = 140,000) | PC3M PTB-GFP, PNC prevalence imaging, 16 h; hits give low values;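 active = readout at or below -70, meaning at least 70% loss of cells showing the perinucleolar compartment, a nuclear body marking cancer cells; inconclusive = readout between -30 and a set limit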;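 also: plate controls were DMSO wells for no effect and camptothecin positive control wells for full effect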
#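 Read-out is percentage of cells bearing a perinucleolar compartment, from automated 20x imaging of fixed, Hoechst-stained PC3M PTB-GFP cells. Cells were seeded 4 h, then exposed 16 h to compound (23 nl of library stock) in duplicate plates.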
# HPGD block: qHTS Assay for Inhibitors of HPGD (15-Hydroxyprostaglandin Dehydrogenase). purified HPGD, NADH fluorescence kinetic, PGE2 substrate. Potency, µM, inactives show top-dose activity change, negative = inhibition, hits mostly inhibitors. actives 4.3% (n = 150,000); also: potency is read from the fitted curve at half-maximal effect
# Target sequence (P15428 whole entry, looked up): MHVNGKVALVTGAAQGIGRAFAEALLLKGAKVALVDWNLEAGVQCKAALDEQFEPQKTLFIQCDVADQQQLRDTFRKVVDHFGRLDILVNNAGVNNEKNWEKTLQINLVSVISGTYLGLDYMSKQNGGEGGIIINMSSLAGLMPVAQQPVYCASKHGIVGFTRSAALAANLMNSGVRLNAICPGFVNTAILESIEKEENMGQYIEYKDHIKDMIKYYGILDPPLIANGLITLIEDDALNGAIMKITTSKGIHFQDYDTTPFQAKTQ
#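 20 nM HPGD preincubated 15 min at room temperature with compound in 50 mM Tris-HCl pH 8, 0.01% Tween 20. Started with 1 mM NAD+ and 30 uM prostaglandin E2; NADH fluorescence (360/450 nm) read 5 times over 30-s intervals, last minus first.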
# ALDH1A1 inh: qHTS Assay for Inhibitors of Aldehyde Dehydrogenase 1 (ALDH1A1); Aldehyde dehydrogenase 1A1 (Homo sapiens), P00352; Purified ALDH1A1, NADH fluorescence, propionaldehyde substrate; Potency, µM (doses to about 75.3 µM), for the others: at the highest dose activity, negative = inhibition, usual class: inhibitors; actives 7.3% (n = 220,000);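 also: potency is read from the fitted curve at half-maximal effect; plate controls were no enzyme wells and a reference inhibitor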
# ALOX12 inhib: qHTS Assay for Inhibitors of 12-hLO (12-human lipoxygenase); purified 12-hLO, xylenol orange hydroperoxide absorbance; Potency, µM (doses to about 57.1 µM), for inactives: top-dose activity change, negative = inhibition, hits mostly inhibitors; actives 0.12% (n = 150,000); active = well fitted inhibition curve with a large enough effect; inconclusive = small, poorly fitted or top-dose-only effect; also: potency is read from the fitted curve at half-maximal effect; nearly all actives have a fitted effect of over 55% in size
#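 Purified human 12hLO (150 nM final) was preincubated with compounds for 15 min at room temperature in 25 mM Hepes pH 7.0, 0.01% Triton X-100, then reacted with 40 uM arachidonic acid for 30 min. Hydroperoxide was detected with ferrous iron/xylenol orange.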
# LMNA splice mod: qHTS Assay for Modulators of Lamin A Splicing; HeLa LMNA splicing GFP/RFP minigene ratio, 48 h; Potency, µM (series often up to 46.1 µM), for the others: top-dose ratio change, negative = inhibition, hits mostly inhibitors; actives 0.01% (n = 200,000); AID 1487, 2009; active = well fitted inhibition curve with a large enough effect in the signal ratio, with a control signal flat, not every such curve was filed as active; inconclusive = small, poorly fitted or top-dose-only effect, or effect the other way, or a change in a side signal; the % refers to the signal ratio; also: potency is read from the fitted curve at half-maximal effect
#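 Read-out is the ratio of GFP to DsRed2 object intensity, acquired by 488 nm laser-scanning cytometry on HeLa lamin A-EGFP minigene reporter cells. Compound incubation 48 hrs at 37 °C in Opti-MEM with 2% FBS; DMSO 0.5% final.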
# * = called active by the depositor; ? = inconclusive; . = no result given; [ ] = dose if it differs, or a comment. Sampled rows, rich in hits. Any-hit rate of the full collection: about 10%. Unless noted, calls follow the shape of the dose curve; as a rule, active = well fitted inhibition curve with a large enough effect (not every such curve was filed as active); inconclusive = small, poorly fitted or top-dose-only effect, or another doubt; inactive = no such curve, though single readings can be large or run the other way. Unless noted, % is scaled to controls: 0 for no effect and ±100 for the full control effect.
SMILES,PNC inhibitor,HPGD block,ALDH1A1 inh,ALOX12 inhib,LMNA splice mod
Fc1ccc(NC(=S)NCc2cccs2)cc1,-3,18µM*,-9%,-3%,?
O=C(CSc1nnc(Cc2ccccc2)o1)NC1CC2CCC1C2 (configuration not stated),?,-11%,?,1%,4%
O=C(N/N=C\c1ccc(F)cc1)c1cc(OCC(F)(F)F)ccc1OCC(F)(F)F,-87*,-1%,4%,-8%,5%
O=C(O)C1CCCN(S(=O)(=O)c2ccc(Br)s2)C1 (configuration not stated),.,.,-1%,.,13%[9.22 µM]
CN(C)S(=O)(=O)c1cccc(NS(=O)(=O)c2ccc(Cl)s2)c1,30,-3%,?,-3%,1%
COc1ccc(S(=O)(=O)N(CCCN2CCOCC2)Cc2cccc(OC)c2OC)cc1,49,0%,?,8%,23%
O=C(COc1ccc(S(=O)(=O)N2CCc3ccccc32)cc1Cl)NCc1ccccn1,?,-5%,14µM*,-3%,0%
Cc1ccccc1NC(=O)C1CC(=O)N(c2ccc3c4c(cccc24)CC3)C1 (configuration not stated),-1,-8%,?,0%,5%
CC(Sc1ccccn1)C(=O)Nc1ccccc1 (configuration not stated),?,28µM*,-2%,-7%,-13%
O=C(O)c1ccc(COc2ccccc2C=C2C(=O)c3ccccc3C2=O)cc1,-20,10µM*,?,0%,-8%
S=c1[nH]nc(-c2cccs2)n1/N=C/c1c(Cl)cccc1Cl,.,.,16µM*,.,-10%[46 µM]
O=C(CCc1nnc(CCCCc2ccccc2)o1)NCCn1cccn1,.,.,-6%,.,22%[46 µM]
CCCC(=O)c1ccc(-c2ccccc2)cc1,37,7.1µM*,-3%,-5%,3%
Cc1ccc(-n2c(C)cc(/C=N/NC(=O)Cn3c4ccccc4c(=O)c4ccccc43)c2C)cc1,0,?,?,-3%,?
O=C1OC(=O)[C@@H]2[C@@H]1[C@@H]1CC[C@H]2O1,.,.,.,-3%,.
COc1nc(N)nc2c1ncn2[C@@H]1C[C@H](O)[C@@H](CO)O1,.,-3%,8%[13.5 µM],-1%[11.4 µM],.
O=C(Nc1cc2ccc(O)cc2oc1=O)c1ccc(F)cc1,.,.,.,.,-8%[46 µM]
C/C(=N/NC(=O)c1ccoc1C)c1ccc(NC(=O)c2ccncc2)cc1,-3,-19%,-11%,9%,-1%
CC(C)(C)N1C(=O)c2ccccc2NC(=O)N1Cc1ccccc1,5,-2%,4%,-2%,-2%
Cc1ccccc1N(CC(N)=O)S(C)(=O)=O,20,-7%,6%,-4%,6%
CN1CC(=O)N(CC(=O)Nc2cccc(C#N)c2)c2ccccc2C1=O,.,.,.,.,-1%[46 µM]
Cc1ccc(CN2CCC(CNc3ncnc4onc(-c5ccc(F)cc5)c34)CC2)cc1,.,.,.,.,-13%[46 µM]
CCOC(=O)CCCSc1nc2sc3c(c2c(=O)[nH]1)CCC3,-7,3.5µM*,-2%,2%,7%
CN(C)c1ncc2nc(-c3cccc(C#N)c3)c(=O)n(C[C@H]3CCCO3)c2n1,.,.,?,.,3%
O=C1C(Cc2c[nH]c3ccccc23)NC(=S)N1C1CCCCC1 (configuration not stated),.,.,-5%,.,7%[46 µM]
SMILES,PNC inhibitor,HPGD block,ALDH1A1 inh,ALOX12 inhib,LMNA splice mod
Cc1ccc(-n2c(C)cc(C(=O)CSc3nncs3)c2C)cc1,?,25µM*,6%,-13%,?
COc1ccc(Cn2nnc3c(=O)[nH]c(C4CCCN(C(=O)c5ccccc5)C4)nc32)cc1 (configuration not stated),44,13µM*,0%,6%,-8%
O=C(Nc1nc(-c2cc3ccccc3oc2=O)cs1)c1ccc(Br)o1,?,?,?,20µM*,7%
C/C(=N\NC(=O)c1ccccc1)c1cc2cc([N+](=O)[O-])ccc2oc1=O,?,25µM*,-15%,-4%,?
CSc1nc2c(c(=O)[nH]1)C(c1cccc(F)c1F)CC(=O)N2 (configuration not stated),.,.,.,.,22%[46 µM]
COc1ccc(OC)c(S(=O)(=O)N2CCC(C(=O)NCCC3=CCCCC3)CC2)c1,-100*,-10%,22µM*,-6%,-14%
C/C=C(/CC[C@@H](C)[C@H]1CCC2C3=CC[C@H]4[C@H](C)[C@@H](O)CC[C@]4(C)C3CC[C@@]21C)C(C)C (some centres not stated),.,-12%,?,-4%[0.00818 µM],.
O=S(=O)(NCc1ccco1)c1cccc(S(=O)(=O)N2CCOCC2)c1,13,-10%,-10%,-4%,-6%
Cc1ccc(-c2nnc(CSc3nc4cc5c(cc4cc3C)OCO5)o2)cc1,33,18µM*,-11%,-13%,?
Cc1ccc(C(c2sc3nc(-c4ccco4)nn3c2O)N2CCC3(CC2)OCCO3)cc1 (configuration not stated),.,.,.,.,3%[46 µM]
COc1cccc(-c2cc(=O)c3cc(O)ccc3o2)c1,.,-15%,-1%,-8%,.
CCOC(=O)C(=O)N=Nc1c(O)n(C)c2ccccc12,.,.,14µM*,.,1%[46 µM]
Cc1c(Cl)cnc(NC(=O)COC(=O)c2ccc3ncsc3c2)c1Cl,-15,-8%,-10%,2%,6%
Cc1ccc(/C=N/c2sc3c(c2C#N)CCC3)s1,-9,-22%,25µM*,-8%,-15%
COC(=O)c1ccc(NC(=O)N2CCN(Cc3cc(=O)n4nc(-c5ccc(C)cc5)sc4n3)CC2)cc1,.,.,.,.,2%[46 µM]
O=C(c1ccco1)c1nc2c(n1O)CCCCC2,?,-10%,0%,-4%,2%
C=CCc1cc(/C=C2/NC(=O)N(CC)C2=O)cc(OCC)c1OCc1ccc(C(=O)O)cc1,-2,-13%,3.2µM*,-5%,10%
CC1(CC(=O)O)O[C@H]2CCCCC[C@H]2O1 (some centres not stated) (tested in a mixture with another compound),.,-8%,1%[13.5 µM],3%[11.4 µM],.
Cc1ccc2nc(-c3cccnc3)cc(C(=O)N3CCN(c4ccc([N+](=O)[O-])cc4)CC3)c2c1,.,.,8.9µM*,.,7%[46 µM]
CCCCCOC(=O)C1=C(C)Nc2nnnn2C1c1ccccc1Cl (configuration not stated),-13,-6%,2µM*,-22%,?
COc1cc(OC)c(C2CC(=O)N3CN(c4ccccc4C)CSC3=C2C#N)cc1OC (configuration not stated),-18,8.9µM*,4µM*,-11%,-9%
O=C1C(Nc2ccccc2)=C(N2CCCCC2)C(=O)c2ccccc21,61,-1%,20µM*,0%,?
Cc1ccc(-c2csc(NC(=O)CSc3nc(C)cc(=O)[nH]3)n2)cc1,-89*,28µM*,?,-17%,?
COc1cc2c3c(c1)C1(C(=O)N3C(C)(C)C=C2C)C(C#N)=C(N)Oc2cc(O)ccc21 (configuration not stated),?,-17%,3%,-19%,?
Cc1ccc(-c2nn(CC(=O)NCc3ccccc3)c3c2cnc2ccc(F)cc23)cc1C,.,.,.,.,3%[46 µM]
Cc1cc2cc3c(cc2nc1SCC(=O)N1c2ccccc2CC1C)OCO3 (configuration not stated),-100*,-30%,-2%,-6%,?
COCC(=O)N1CCC2(CCN(Cc3ccccc3)CC2)CC1,.,-6%,-4%,-4%,.
CCN(CC)c1nn2c(=O)c(C(=O)NCCc3ccc(C)cc3)cnc2s1,.,.,.,.,1%[46 µM]
